This note sets out measurements from PubChem BioAssay.

The nature of assay [1]: resazurin metabolic signal in HepG2 cells – cell-based, resazurin fluorescence, 24 h, PK04 Diversity Set, profiling panel (AID 1172). Also: test concentration not given here. Particulars: HepG2 viability, higher = more signal. (In general: Resazurin is reduced to fluorescent resorufin, in cell work by metabolically active cells.)
A short description of assay [2]: budding yeast growth changes without added modifier – OD600, strain BY4716, 24 h, basal condition, primary screen (AID 1173). Conditions: S. cerevisiae BY4716 growth, OD600, 24 h; higher = more signal, called active from +8 up or from −8 down.
Assay [3] in a line: viability profiling in MM1S myeloma cells – cell-based, resazurin fluorescence, basal, 24 h, PK04 Diversity Set, profiling panel (AID 1174). Also: test concentration not given here. Conditions: higher = more signal, called active from +8 up or from −8 down.
In assay [4] the target is Dihydroorotate dehydrogenase (quinone), mitochondrial (Plasmodium falciparum (isolate 3D7)) (UniProt Q08210). Nature of the assay: inhibition of P. falciparum DHODH – biochemical, C-terminal His tag, absorbance 600 nm, primary screen (AID 1175).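 Also: recombinant parasite enzyme with a five histidine tag at its C terminus; test concentration not given here.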 Conditions: PfDHODH enzyme, DCIP absorbance 600 nm; higher = more signal, called active from +8 up or from −8 down.
Dihydroorotate dehydrogenase (quinone), mitochondrial (Plasmodium falciparum (isolate 3D7)), sequence (Q08210 whole entry, looked up): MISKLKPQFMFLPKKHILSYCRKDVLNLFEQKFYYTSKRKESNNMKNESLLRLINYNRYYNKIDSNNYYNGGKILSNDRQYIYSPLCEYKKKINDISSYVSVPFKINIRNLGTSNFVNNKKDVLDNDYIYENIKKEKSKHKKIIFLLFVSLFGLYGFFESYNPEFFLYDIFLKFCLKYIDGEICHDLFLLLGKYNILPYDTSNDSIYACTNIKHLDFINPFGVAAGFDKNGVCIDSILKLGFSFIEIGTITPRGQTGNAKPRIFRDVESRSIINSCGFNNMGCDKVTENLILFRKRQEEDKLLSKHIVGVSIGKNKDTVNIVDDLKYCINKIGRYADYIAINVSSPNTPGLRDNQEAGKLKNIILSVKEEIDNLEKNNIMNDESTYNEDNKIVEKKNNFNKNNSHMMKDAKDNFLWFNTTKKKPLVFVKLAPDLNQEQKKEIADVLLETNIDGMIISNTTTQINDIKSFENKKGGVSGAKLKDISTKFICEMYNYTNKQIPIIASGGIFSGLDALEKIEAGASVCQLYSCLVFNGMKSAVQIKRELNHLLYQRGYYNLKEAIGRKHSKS
Assay [5] can be described thus: inhibition of PAO1 biofilm formation – strain PAO1, LB-PBS medium, absorbance 600 nm, primary screen (AID 1176). Also: test concentration not given here. Particulars: P. aeruginosa PAO1 growth/biofilm, A600, 12 h; higher = more signal.
A short description of assay [6]: growth modulation of vineyard yeast isolate – strain RM11-1a, OD600, basal, 24 h, primary screen (AID 1177).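 Also: cultures grown under basal conditions with no added stressor; test concentration not given here.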 Particulars: S. cerevisiae RM11-1a growth, OD600, 24 h; higher = more signal, called active from +8 up or from −8 down.
Assay [7] is described as follows: growth of efflux-deficient E. coli DRC39 – strain DRC39, OD650, 24 h, E. coli filamentation inducers, primary screen (AID 1178).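 Also: growth measured as culture turbidity by optical density at 650 nm; test concentration not given here.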 Conditions: E. coli DRC39 acrAB, higher = more signal, called active from +8 up or from −8 down.
Assay [8] can be described thus: growth of efflux-deficient E. coli DRC39 – strain DRC39, OD650, 48 h, E. coli filamentation inducers, primary screen (AID 1179).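 Also: screen aims at cell division blockers that make cells filament.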 Conditions: E. coli DRC39 delta-acrAB growth, higher = more signal, called active from +8 up or from −8 down.
Assay [9] is described as follows: viability profiling in RPMI8226 myeloma cells – cell-based, resazurin fluorescence, basal, 24 h, PK04 Diversity Set, profiling panel (AID 1180).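 Also: RPMI8826 multiple myeloma cell line at 5000 cells per well; test concentration not given here.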 Conditions: higher = more signal.
In assay [10] the target is E3 ubiquitin-protein ligase XIAP (Homo sapiens) (UniProt P98170). Nature of the assay: small molecules binding XIAP protein – biophysical, small-molecule microarray, fluorescence 635 nm, primary screen (AID 1181).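 Also: score merges 667 nm emission and signal to noise over triplicate slides.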 Particulars: higher = more signal.
E3 ubiquitin-protein ligase XIAP (Homo sapiens), sequence (P98170 whole entry, looked up): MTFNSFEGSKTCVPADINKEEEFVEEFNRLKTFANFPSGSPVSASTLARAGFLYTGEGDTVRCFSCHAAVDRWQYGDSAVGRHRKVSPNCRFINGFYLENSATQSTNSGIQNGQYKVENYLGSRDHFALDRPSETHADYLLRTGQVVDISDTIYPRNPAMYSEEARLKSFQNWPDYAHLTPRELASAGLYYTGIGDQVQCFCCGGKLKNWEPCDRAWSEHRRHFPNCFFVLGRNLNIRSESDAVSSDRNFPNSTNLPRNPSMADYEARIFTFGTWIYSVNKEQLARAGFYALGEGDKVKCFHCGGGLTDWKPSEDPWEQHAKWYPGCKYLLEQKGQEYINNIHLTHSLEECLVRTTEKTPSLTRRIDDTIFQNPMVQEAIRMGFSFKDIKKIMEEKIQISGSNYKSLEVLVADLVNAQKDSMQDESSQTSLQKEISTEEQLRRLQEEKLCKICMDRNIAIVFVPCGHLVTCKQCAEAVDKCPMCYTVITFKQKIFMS

The source made the active and inactive calls. Unless noted, no rule for the calls is given here.

On to `CO[C@@H]1COC(=O)CC=C[C@@H](C)[C@H](OC)COC(=O)[C@H](COCc2ccccc2)NC(=O)CC=C[C@H]1C`, for which the z-score in assay [1] is 0.628; in [2], -1.13 (inactive); in [3], -0.0928 (inactive); in [5], -0.225 (inactive); in assay [6], -0.47 (inactive); in assay [7] it was 0.406 (inactive). Also, the figures for the z-score in assay [8] and in [9] were -0.723 (inactive) and 1.35, respectively. The composite z-score in [4] is -0.0234 (inactive); in assay [10], 0.17.
Take `COc1cccc([C@H]2Oc3ccc(OC)cc3C(=NO[C@H](C)c3cn([C@@H]4COC[C@H]4O)nn3)[C@@H]2O)c1`: the z-score in assay [1] was -0.859; in assay [2] it was -0.117 (inactive); in assay [3], 0.0029 (inactive); in [5] it was -0.409 (inactive); in assay [6], -0.761 (inactive); in assay [7], -0.537 (inactive). Further, the z-score in [8] is -2.22 (inactive); in [9], -0.238. The composite z-score in [4] was -2.1 (inactive); in assay [10] it was 0.0264.
Turning to `C#CCCCON=C1C[C@@H](O)[C@@H](O)[C@@H]2[C@@H]3C(=O)N(c4cccc(Oc5ccccc5)c4)C(=O)[C@@H]3CC[C@@H]12`, the z-score in assay [1] was 0.32; in assay [2], -1.13 (inactive); in assay [3], 0.47 (inactive); in [5], -0.601 (inactive); in [6] it was -0.293 (inactive); in [7], -0.146 (inactive). Besides, the z-score in [8] was -0.0303 (inactive); in assay [9], 0.868. In addition, the composite z-score in assay [4] was 1 (inactive); in [10] it was 0.0153.
Turning to `COCCOC(=O)N1C(=O)[C@@]2(c3ccccc31)[C@H](C(N)=O)[C@H]1C(=O)O[C@H](c3ccccc3)[C@H](c3ccccc3)N1[C@@H]2c1ccccc1OCCO`, the z-score in [1] was -1.23; in assay [2], 0.225 (inactive); in [3], -2.56 (inactive); in [5], 0.517 (inactive); in assay [6], 1.63 (inactive); in assay [7], 0.201 (inactive). The z-score in assay [8] is -0.158 (inactive); in assay [9], -4.25. Moreover, the composite z-score was 0.692 (inactive) in [4] and 0.209 in [10].
For the compound `COc1ccc(-c2nc3c(c4c2C[C@H](C)OC4)CN(CCC(C)C)CC3)cc1`, the z-score in assay [1] is -0.182; in assay [2], -0.827 (inactive); in assay [3] it was -0.145 (inactive); in [5] it was 0.262 (inactive); in assay [6], 0.602 (inactive); in [7], 1.15 (inactive). Further, the values for the z-score in assay [8] and in assay [9] were 0.479 (inactive) and -0.239, respectively. Besides, the values for the composite z-score in assay [4] and in assay [10] were -0.133 (inactive) and -0.0559, respectively.
For the compound `COc1ccc(O[C@@H]2[C@H](O)CO[C@H]2C=CC#Cc2ccccc2)cc1`, the z-score in assay [1] was 0.0873; in assay [2] it was -0.274 (inactive); in [3], -0.107 (inactive); in [5], 0.578 (inactive); in assay [6], 0.905 (inactive); in assay [7], -0.01 (inactive). In addition, the z-score in assay [8] was -0.812 (inactive); in assay [9] it was 0.268. Also, the composite z-score is 0.18 (inactive) in assay [4] and 0.116 in [10].
For `O=C1[C@H]2[C@H]3[C@H](O)[C@H](O)CC(=NO[C@@H]4O[C@H](CO)[C@@H](O)[C@H](O)[C@H]4O)[C@@H]3CC[C@H]2C(=O)N1c1ccc(F)cc1F`, the z-score in assay [1] is 0.662; in assay [2] it was -0.767 (inactive); in [3], 0.412 (inactive); in [5], -0.118 (inactive); in assay [6], -0.815 (inactive); in [7] it was 0.789 (inactive). For the same compound, the z-score in assay [8] is 0.391 (inactive); in assay [9], 0.741. Moreover, the composite z-score in assay [4] is -1.39 (inactive); in [10], -0.313.
Take `CCOC(=O)NN=C1C[C@@H](O)[C@@H](O)[C@@H]2[C@@H]3C(=O)N(C4CCCCC4)C(=O)[C@@H]3CC[C@H]12`: the z-score in assay [1] is -0.912; in assay [2] it was 0.486 (inactive); in assay [3], -0.74 (inactive); in assay [5] it was -0.0941 (inactive); in [6] it was 0.0422 (inactive); in assay [7], -0.43 (inactive). Besides, the z-score in [8] is -0.358 (inactive); in assay [9], -0.927. Further, the composite z-score in [4] was 0.406 (inactive); in assay [10], -0.0246.
For the compound `C=CC[C@@H]1C=C[C@H](ON=Cc2ccc(C(=O)N3[C@H](c4ccc(C)cc4)[C@@H](C)CC[C@H]3C(=O)OC)cc2)[C@@H](CO)O1`, the z-score in [1] was 0.456; in [2], -0.0957 (inactive); in assay [3], -0.435 (inactive); in assay [5], 0.547 (inactive); in assay [6] it was 0.674 (inactive); in assay [7], 0.442 (inactive). The z-score in [8] was 0.226 (inactive); in assay [9] it was 0.0719. In addition, the composite z-score in [4] was 0.16 (inactive); in assay [10], -0.16.
With `Cc1cc(C)c(-c2cc([C@H](C)ON=C3[C@H]4CCn5c(=O)n(-c6ccccc6)c(=O)n5[C@H]4[C@H](O)[C@@H]4O[C@H]34)on2)c(C)c1`, the z-score in assay [1] is -0.991; in assay [2], -0.752 (inactive); in assay [3] it was -1.89 (inactive); in [5], -0.242 (inactive); in [6], 0.615 (inactive); in [7], 0.663 (inactive). Further, the values for the z-score in assay [8] and in assay [9] were 0.421 (inactive) and -2.22, respectively. Besides, the composite z-score in assay [4] was -0.297 (inactive); in assay [10], -0.196.
With `C#CCCCON=C1C[C@@H](O)[C@@H](O)[C@@H]2[C@@H]3C(=O)N([C@@H](C)c4ccccc4)C(=O)[C@@H]3CC[C@H]12`, the z-score in assay [1] was -0.331; in [2], -1.27 (inactive); in [3], 0.8 (inactive); in assay [5], -0.389 (inactive); in [6] it was -1.35 (inactive); in assay [7], -0.0604 (inactive). Also, the z-score is -0.12 (inactive) in assay [8] and 0.357 in assay [9]. The composite z-score is -2.87 (inactive) in assay [4] and 0.0537 in assay [10].
For the compound `CC1CC/C=C\[C@H]2OC34C=CCN(Cn5nnc6ccccc65)C(=O)[C@H]3N(CCO)C(=O)[C@@H]4C2C(=O)O1` (stereo not given in full), the z-score was 0.831 in assay [1]; -0.895 (inactive) in assay [2]; 0.869 (inactive) in assay [3]; 0.773 (inactive) in assay [5]; -0.943 (inactive) in [6]; 0.673 (inactive) in [7]. Further, the z-score in assay [8] was -0.108 (inactive); in assay [9] it was 1.04. In addition, the results for the composite z-score in [4] and in assay [10] were -0.895 (inactive) and 0.235, respectively.
Take `CCOC(=O)CCN1C(=O)[C@H]2[C@H]3[C@H](O)[C@H](O)CC(=NOC[C@@H](O)COCc4ccco4)[C@@H]3CC[C@H]2C1=O`: the z-score is -0.454 in assay [1]; 0.846 (inactive) in assay [2]; -1.27 (inactive) in [3]; -0.0121 (inactive) in assay [5]; 0.176 (inactive) in assay [6]; -0.153 (inactive) in [7]. Also, the z-score was 0.324 (inactive) in assay [8] and -0.8 in [9]. For the same compound, the composite z-score is 0.318 (inactive) in assay [4] and -0.124 in assay [10].
